Measured values reported in PubChem BioAssay (NCI).
About 83,000 compounds went through this panel and 20% of them were active in at least one assay; those are over-represented in the sample as a whole.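 48-hour exposure, single concentration, 96-well plates; percent growth endpoint where 0 means no net growth. Active: below 10.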 The source made the active and inactive calls.

Tests used:
Experiment in all cases: NCI-60 one-dose screen, 48 h (100 = growth as untreated, 0 = no growth, -100 = all killed)
[1] = tested on: SK-MEL-2 melanoma; details: 10 µM unless noted
[2] = tested on: UO-31 renal; details: 10 µM unless noted
[3] = tested on: TK-10 renal; details: 10 µM unless noted
[4] = tested on: ACHN renal; details: 10 µM unless noted
[5] = tested on: CAKI-1 renal; details: 10 µM unless noted
[6] = tested on: A498 renal; details: 10 µM
[7] = tested on: HL-60(TB) leukemia; details: 10 µM unless noted
[8] = tested on: CCRF-CEM leukemia; details: 10 µM unless noted
[9] = tested on: MOLT-4 leukemia; details: 10 µM unless noted
[10] = tested on: SR leukemia; details: 10 µM unless noted
[11] = tested on: RPMI-8226 leukemia; details: 10 µM unless noted
[12] = tested on: OVCAR-8 ovarian; details: 10 µM unless noted
[13] = tested on: OVCAR-5 ovarian; details: 10 µM unless noted
[14] = tested on: OVCAR-4 ovarian; details: 10 µM unless noted
[15] = tested on: SK-OV-3 ovarian; details: 10 µM unless noted
[16] = tested on: OVCAR-3 ovarian; details: 10 µM unless noted
[17] = tested on: HS 578T breast; details: 10 µM unless noted
[18] = tested on: SN12C renal; details: 10 µM unless noted
[19] = tested on: IGROV1 ovarian; details: 10 µM unless noted
[20] = tested on: EKVX NSCLC; details: 10 µM unless noted

Measured: growth

CCCCCCCC[N+](C)(CCCCCCCC)CCCCCCCC
active: [1] -94.1% | [2] -100% | [3] -100% | [4] -93.6% | [5] -98.6% | [6] -100% | [12] -100% | [13] -100% | [14] -94.1% | [15] -97.8% | [16] -100% | [17] -66.6%
inactive: [7] 32% | [8] 85.7% | [9] 37.4% | [10] 28.1% | [11] 44.2%

Cc1c(O)c(CN(CCCl)CCCl)cc(CN(CCCl)CCCl)c1O
inactive: [1] 110% | [18] 72.9% | [3] 100% | [4] 42.5% | [5] 17.6% | [6] 92.4% | [7] 47.1% | [8] 41.8% | [9] 75.2% | [11] 86.8% | [12] 90.4% | [13] 97.9% | [14] 83.9% | [15] 102% | [19] 87.4% | [16] 101% | [17] 86.3%
active: [10] 4.03%

O=C(Nc1ccc(Cl)cc1)Nc1nccs1
active: [6] 8.26% | [7] -18.6% | [8] 6.31% | [16] -26.6%
inactive: [18] 50.4% | [2] 40.3% | [4] 54.4% | [9] 20.6% | [10] 27.3% | [12] 24.9% | [13] 67.4% | [14] 81.1% | [15] 33.1% | [19] 33.6% | [17] 49.9%

CCN(CC)c1ccc2c(c1)OC(N)=C(C#N)C2c1cc(OC)c2c(c1)OCO2 (stereo unspecified)
inactive: [20] 41.7% | [18] 15.1% | [2] 34.7% | [3] 59.3% | [4] 21.4% | [5] 32.7% | [9] 23.7% | [11] 26.6% | [13] 51.6% | [14] 43.5% | [19] 24%
active: [6] -4% | [15] 9.72% | [16] -30.7% | [17] 9.12%

COc1ccc(/C=C\c2cc(OC)c(OC)c(OC)c2)c(NS(=O)(=O)c2ccc(F)cc2)c1O
active: [1] -6.87% | [16] -37.8%
inactive: [2] 48% | [3] 59.3% | [4] 24.4% | [5] 20.8% | [7] 10.1% | [8] 17.4% | [9] 19.6% | [10] 19% | [11] 23.3% | [12] 22.5% | [13] 40.4% | [14] 29.3% | [15] 12.4% | [19] 28.3% | [17] 25.3%

C=CC[n+]1ccc(-c2cc[n+](CC=C)cc2)cc1
inactive: [18] 103% | [2] 95% | [3] 126% | [4] 103% | [5] 94.2% | [6] 100% | [7] 93.3% | [8] 84.7% | [9] 88.8% | [10] 93.9% | [11] 79.9% | [12] 61.3% | [13] 126% | [14] 37.6% | [15] 108% | [19] 13.6% | [16] 40.7% | [17] 116%

COc1cc(/C=C\c2cc(OC)c(OC)c(OC)c2)cc(N/C=C\C(=O)c2cc(OC)c(OC)c(OC)c2)c1OC
active: [6] -12.4% | [8] 8.89% | [10] -5.44% | [16] 9.78% | [17] 1.26%
inactive: [1] 15.9% | [18] 36.9% | [2] 22.3% | [3] 55.1% | [4] 28.9% | [9] 28.7% | [11] 22.8% | [12] 41.2% | [13] 31.8% | [15] 21.3% | [19] 15.6%

C[C@]12CC[C@H]3[C@@H](CC4SC(N)=NC45C/C(=N/NC(N)=O)CC[C@]35C)[C@@H]1CCC2=O (stereo partly specified)
active: [20] -4.54% | [8] -5.86% | [10] -21.8% | [11] -6.28% | [12] -2.26% | [14] -19.1% | [19] 2.9% | [16] -32.3%
inactive: [18] 18.1% | [2] 85.8% | [3] 49.2% | [4] 32.4% | [5] 63% | [6] 91.6% | [7] 42.8% | [9] 13.4% | [13] 72.9% | [15] 101%

ClCCN(CCCl)c1ccc(/C=N/Nc2ncnc3nc[nH]c23)cc1
active: [10] 6.32%
inactive: [20] 85.1% | [18] 67.2% | [2] 54.2% | [3] 113% | [4] 74.8% | [6] 98.4% | [7] 92% | [8] 42.4% | [9] 26.3% | [11] 91.9% | [12] 80% | [13] 124% | [14] 80.3% | [15] 82.6% | [19] 28.3% | [16] 98.5% | [17] 151%

N#Cc1c(Br)n(C2OC(CO)C(O)C2O)c2ncnc(N)c12 (stereo unspecified)
active: [6] -16.3% | [7] -33.7% | [8] 8.19% | [19] -35.1%
inactive: [20] 95.7% | [18] 60.3% | [2] 42.3% | [3] 115% | [4] 78.4% | [13] 95.5% | [14] 75.3% | [15] 78.3% | [17] 39.5%

Cn1cc(C2=C(c3cn(C4CCN(Cc5ccccn5)CC4)c4ccccc34)C(=O)NC2=O)c2ccccc21
inactive: [20] 83.4% | [18] 81.1% | [2] 48.4% | [3] 56.3% | [4] 63.8% | [6] 88.1% | [7] 39.8% | [8] 112% | [9] 85.7% | [11] 107% | [12] 78.8% | [13] 31.2% | [14] 76.8% | [19] 33.9% | [16] 90.3%
active: [10] 7.89%

CN(C)C(=O)Oc1ccc(Br)cc1
inactive: [18] 106% | [2] 85.1% | [3] 99.8% | [4] 109% | [6] 117% | [8] 89.7% | [9] 102% | [10] 100% | [11] 106% | [12] 106% | [13] 106% | [14] 97.7% | [15] 95.8% | [19] 96.7% | [16] 106% | [17] 115%

COC(=O)[C@H](Cc1c[nH]c2ccccc12)NC(=O)[C@@H](OC)[C@@H]1Cc2cc3cc(OC4CC(OC5CC(O)C(O)C(C)O5)C(O)C(C)O4)c(C)c(O)c3c(O)c2C(=O)[C@H]1OC1CC(OC2CC(OC3CC(C)(O)C(O)C(C)O3)C(O)C(C)O2)C(O)C(C)O1 (stereo partly specified)
inactive: [18] 10.6% | [5] 19.5% | [12] 11% | [13] 15.3% | [15] 18.2% | [19] 23.4%
active: [20] 3.61% | [2] -6.63% | [3] 8.12% | [4] 0.567% | [6] -52.8% | [7] -8.66% | [8] 5.66% | [9] 0.755% | [10] 4.93% | [11] -5.61% | [14] 0.345% | [16] 4.79% | [17] -13.6%

CCCc1cc(O)c2c3c(c(=O)oc2c1)CN(C)CC3
inactive: [1] 97.7% | [18] 39.1% | [3] 47.3% | [4] 44.6% | [6] 15.4% | [8] 18.8% | [9] 27% | [10] 15.8% | [11] 28.4% | [12] 32.3% | [13] 55.9% | [14] 56.3% | [15] 26.8% | [19] 32.7% | [17] 45.7%
active: [5] 4.68% | [7] 6% | [16] -3.56%

CC(C)[C@]12O[C@H]1[C@@H]1O[C@]13[C@]1(O[C@H]1C[C@H]1c4c(C(=O)c5ccccc5)oc(OC(=O)c5ccccc5)c4CC[C@@]13C)[C@@H]2O
inactive: [18] 23.7% | [3] 44% | [4] 10.6% | [13] 15.2% | [14] 21.3% | [15] 27.3%
active: [20] -17.2% | [2] 7.34% | [6] -49.4% | [8] -32.5% | [12] 6.13% | [19] -33% | [16] -57.5% | [17] -30.6%

CCNc1nc(Cl)nc(NCC)n1
inactive: [20] 86.5% | [2] 77.1% | [3] 116% | [4] 102% | [5] 77.3% | [6] 95.8% | [7] 98.4% | [8] 96.8% | [9] 69.8% | [10] 75.8% | [11] 94.3% | [12] 58.9% | [13] 104% | [14] 95.6% | [15] 109% | [19] 29.4% | [16] 108% | [17] 96.8%
